Assay results taken from PubChem BioAssay AID1851 (National Center for Advancing Translational Sciences (NCATS), 2009).
The campaign covered roughly 16,000 compounds. About 5,100 (32%) were called active. About 25% were inconclusive and are not listed. Calls come from the whole dose curve; as a rule, active = well fitted curve in the direction sought with a large enough effect; inconclusive = small, poorly fitted or top-dose-only effect, or effect the other way; inactive = no such curve, though single readings can be large or run the other way. The list shows a part of the results.

The molecules below were run against Cytochrome P450 3A4 (Homo sapiens) (UniProt P08684) (assay: Cytochrome panel assay with activity outcomes). Conditions: recombinant CYP, pro-luciferin dealkylation, luminescence, p450-cyp3a4; series mostly up to 57.1 µM.
Sequence of Cytochrome P450 3A4 (Homo sapiens) (P08684 whole entry, looked up): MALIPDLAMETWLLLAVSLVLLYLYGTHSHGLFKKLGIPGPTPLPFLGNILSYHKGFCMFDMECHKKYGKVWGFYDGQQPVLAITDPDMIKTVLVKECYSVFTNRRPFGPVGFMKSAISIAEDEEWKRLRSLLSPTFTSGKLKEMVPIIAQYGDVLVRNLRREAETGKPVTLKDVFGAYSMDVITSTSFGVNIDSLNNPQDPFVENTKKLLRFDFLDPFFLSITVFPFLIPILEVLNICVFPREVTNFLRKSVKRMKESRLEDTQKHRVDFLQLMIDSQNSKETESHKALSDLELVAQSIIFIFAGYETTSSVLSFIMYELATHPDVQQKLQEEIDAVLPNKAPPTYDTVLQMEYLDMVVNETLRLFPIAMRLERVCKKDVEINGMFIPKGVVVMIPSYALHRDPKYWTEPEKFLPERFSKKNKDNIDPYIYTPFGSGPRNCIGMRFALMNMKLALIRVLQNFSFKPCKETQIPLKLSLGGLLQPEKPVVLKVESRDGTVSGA
% is set by controls: 0 for no effect and ±100 for the full control effect.

activity, negative = inhibition, inactive:
O[C@@H](COc1cccc2ccccc12)CN1CCOCC1 -6.73% [at 11.4 µM], CC(C)(C)C1CCc2c(C(=O)N/N=C/c3cccs3)csc2C1 (centres undefined) 5.34% [at 2.29 µM], Nc1ccn([C@H]2O[C@@H](COP(=O)(O)O)[C@@H](O)[C@H]2O)c(=O)n1 -4.22% [at 11.4 µM], O=C(O)c1nnsc1-c1ccc(-c2snnc2C(=O)O)cc1 -0.252% [at 11.4 µM], Cc1nnc(S(=O)(=O)c2ccc(N=Nc3c(N)nc(N)nc3N)cc2)s1 4.76% [at 11.4 µM]

AC50, active:
N#Cc1cccc(-c2nccc(NCc3cccs3)n2)c1 10 µM, C=CCNc1nc(-c2ccc(Cl)cc2)cs1 14.1 µM, CCOC(=O)c1sc(NC(=O)CSc2n[nH]c(-c3ccc(Cl)cc3Cl)n2)c(C#N)c1C 10 µM, CN(CCc1ccccn1)c1ccc2c(c1)C(=O)c1ccccc1-2 3.16 µM, O=c1ccc(NS(=O)(=O)c2ccc(Cl)cc2)cn1Cc1ccc(Cl)c(Cl)c1 5.62 µM, COCCNc1nc(-c2ccccc2C(F)(F)F)nc2ccccc12 12.6 µM, Cc1noc(C)c1-c1cncnc1N(C)Cc1ccco1 3.16 µM, CCn1c(SCC(=O)Nc2sc3c(c2C(N)=O)CCC(C)C3)nnc1-c1ccco1 (centres undefined) 7.08 µM, Cc1ccc(Nc2nc(-c3c(C)nc4ncccn34)cs2)cc1 25.1 µM, FC(F)(F)c1ccccc1-c1cncnc1NCCN1CCOCC1 0.794 µM, O=C(OCCNC(=O)c1ccc2ccccc2n1)c1ccc(F)cc1 14.1 µM, O=C(CCc1ccc(O)cc1)c1c(O)cc(O)cc1O 10 µM, CO/N=C(/C)CCC(=O)OC[C@@H]1O[C@H](C#Cc2ccccc2)C=C[C@@H]1Oc1ccc(C)cc1 3.98 µM

AC50, inactive:
CCc1cc2c(=O)[nH]cnc2s1, CC1=C(C(=O)NCCN2CCN(C)CC2)C2(CCC(C)CC2)OC1=O (centres undefined), NC(=O)N[C@H]1NC(=O)NC1=O, CCC(=O)Nc1c2c(nc3c1CCC3)CCCC2, O=C(Cn1cnc([N+](=O)[O-])n1)N/N=C/c1ccccc1O, Nc1ccc(S(=O)(=O)NC(=O)c2ccccc2)cc1
